Reference: PubChem BioAssay AID485313 (National Center for Advancing Translational Sciences (NCATS), 2010)
In all, about 320,000 compounds went through this assay and about 7,600 (2.4%) were called active. Not shown: some 3% with an inconclusive outcome. The call rests on the fitted dose curve; in most records, active means well fitted activation curve with a large enough effect; inconclusive means small, poorly fitted or top-dose-only effect; inactive means no such curve, though single readings can be large or run the other way. What follows is part of a selection rich in actives, with near analogues and random picks from the rest.

experiment: qHTS Assay for NPC1 Promoter Activators; settings: Huh7 NPC1 promoter luciferase reporter, 24 h; series mostly up to 9.22 µM; activation: at the top concentration; further: nearly all actives have a fitted effect of over 60% in size; on activation: % of control where 0% means no effect
Description: NIH Chemical Genomics Center [NCGC] NIH Molecular Libraries Probe Production centers Network [MLPCN] MLPCN Grant: MH089375-01A1 Assay Submitter (PI): Yiannis A. Ioannou NCGC Assay Overview: Niemann Pick Type C (NPC) is a rare neurodegenerative lipidosis that is characterized by lipid storage in the endosomal/lysosomal system. Treatment modalities for this devastating disease are currently non-existent due to the severe obstacles associated with accessing the central nervous system with proteins or genes. The majority of mutations causing NPC disease are missense mutations that are distributed throughout the length of the NPC1 protein, with the most prevalent being the I1061T allele. Although NPC1 mutant proteins may be functional, they are typically trapped in the ER due to misfolding. […] We have developed and optimized a cell based luciferase reporter assay in 1536 well format for the identification of up-regulators of the mutant NPC1 promoter.
The NPC1 promoter is cloned in front of the luciferase reporter gene, therefore NPC promoter activation results in luciferase expression. Frozen stock of the NPC1 promoter transfected Huh7 cells were obtained from the laboratory of Dr. Yiannis Ioannou (The Mount Sinai School of Medicine, New York, NY). Cells were propagated and maintained at NCGC in medium containing RPMI-1640 supplemented with 10% FBS, 2mM L-glutamine, and 50ug/ml penicillin/streptomycin. Cells were harvested in and plated for assays in OP-MEM I reduced-serum medium supplemented with 10% FBS. The Amplite luciferase reporter gene assay kit was purchased from ABD Bioquest and prepared/stored according to manufacturers recommendations. qHTS Assay Setup: 1.#Dispensed 5ul of Huh7 cells stably expressing NPC1-luciferase at a density of 1500 cells per well 1536-well plates. 2.#Incubate cells at 37C, 5% CO2, and 95% humidity for 2 hours. 3.#Transferred 23nl per well of compound in DMSO solution. 4.#Incubated at 37C, 5% CO2, and 95% humidity for 24 hours. 5.#Dispensed 3ul per well of Amplite reagent(ABD Bioquest) per well. 6.#Incubate at ambient for 10 minutes. 7.#Read using the luminescence protocol on the ViewLux plate reader (Perkin Elmer).
Potency means the concentration at half of the fitted maximal effect.

activation, inactive:
COc1ccc(C(=O)NCc2nnc(SCCOc3ccccc3)n2C)cc1 -5.31%
Cc1ccc(C(=O)CNc2ccc(F)cc2)cc1 -1.15%
COc1ccc(Br)cc1C(=O)NC(=S)Nc1cc(-c2nc3ccccc3[nH]2)ccc1C 11.1%
CC1CC1C(=O)OCC(=O)Nc1cccc(F)c1 (stereo not drawn) -0.27%
Cc1ccsc1C(=O)OCC(=O)Nc1cccc(F)c1 7.29%
COc1ccc(N(Cc2ccccc2)S(=O)(=O)c2cccc(C(=O)O)c2)cc1 0.572%
Cc1ccc(C(=O)NNC2=Nc3cc([N+](=O)[O-])ccc3OC2)cc1 0.883%
COc1cc(C(C)=O)ccc1OC(C)C(=O)Nc1ccc(S(=O)(=O)N2CCCC2)cc1 (stereo not drawn) 0.351%
CC1CCCCC12NC(=O)N(CC(=O)Nc1ccc(S(=O)(=O)Nc3ncccn3)cc1)C2=O (stereo not drawn) 1.23%
CCCCN(C(=O)C1CCC1)c1c(N)n(Cc2ccccc2)c(=O)[nH]c1=O 2.36%
O=C(COC(=O)c1cc(=O)[nH]c2ccccc12)NCc1cccc(Cl)c1 -1.99%
O=C(COc1ccccc1O)NC1CCCC1 -2.53%
CN1CCN(c2ccc(NC(=O)c3ccc4c(c3)[nH]c(=O)n4Cc3ccc(F)cc3)cc2)CC1 2.58%
O=S(=O)(NCc1ccccc1Br)c1ccccc1Br 0.992%
O=C(Nc1ccc(NC(=O)c2ccccc2F)cc1)c1ccccc1F -6.42%
COc1cc(F)c(C2=CC(=O)CC(C)(C)C2)cc1F -2.64%
O=C1c2ccccc2C(=O)N1Cc1cc(-c2ccccc2Cl)no1 -3.22%
COC(=O)[C@@H]1CCCN1C(=O)c1cc(COc2cccc3cccnc23)on1 -2.83%
CC(C)Cn1c(N)c(C(=O)COC(=O)C2CCCN2C(=O)c2cccs2)c(=O)n(C)c1=O (stereo not drawn) -5.84%
Cc1ccccc1-c1cc(C(=O)NCc2cccs2)n(CC2CC(c3cccnc3)=NO2)n1 (stereo not drawn) 15.3%
O=C(Nc1ccon1)c1cccc(Cl)c1 0.217%
CCOC(=O)N1CCN(S(=O)(=O)c2ccc3c(c2)C(C)C(=O)N3)CC1 (stereo not drawn) 1.11%
COc1cccc(COc2ccc(N(C)S(=O)(=O)c3ccccc3)cc2)c1 -2.05%
Oc1ccc(N=Cc2sc3ccccc3c2Cl)cc1 -3.13%
COc1cc(C(=O)OCc2ccc([N+](=O)[O-])cc2)cc(OC)c1OC -0.326%
CC(C)CC(COCc1ccc(Cl)cc1)N1CCN(C(=O)c2ccc(C(F)(F)F)cc2)CCC1=O (stereo not drawn) -5.4%
CCN(C(=O)CSc1ncnc2c1cnn2-c1ccccc1)C1CCS(=O)(=O)C1 (stereo not drawn) 5%
O=c1cc(CCl)nc2scc(-c3ccccc3)n12 -0.115%
CC(OC(=O)/C=C/c1ccccc1)C(=O)Nc1ccc(C(N)=O)cc1 (stereo not drawn) -2.06%
CCOC(=O)[C@H]1[C@H]2COc3ccc(C)cc3[C@@H]2N2C(=O)CN(Cc3ccc(F)cc3)C(=O)[C@@]12C -1.2%
CCC[C@H]1CCCC/C=C\CCCC(=O)OCCN1C(=O)OC(C)(C)C -2.58%
CSCC[C@H](NC(=O)NC1CCCC1)C(=O)O -1.29%
O=C(CN(c1cc(C(F)(F)F)ccc1Cl)S(=O)(=O)c1ccccc1)NCc1cccnc1 -7.53%
Cc1cc(C(=O)CSc2nc(N)cc(=O)[nH]2)c(C)n1-c1cccc(F)c1 -13.5%
COc1ccccc1CNC(=O)COC(=O)CNS(=O)(=O)c1ccc(NC(C)=O)cc1 -1.15%
CCN(CC(=O)Nc1ccc(NC(C)=O)cc1)C(=O)CSC(=S)N1CCCC1 1.02%
CN(Cc1ccccn1)Cc1nc(-c2ccc(Cl)cc2)no1 11.1%
CNS(=O)(=O)c1ccc(C(=O)NCC(=O)NCCc2ccc3c(c2)OCCO3)cc1 0.876%
CN(C(=O)COC(=O)Cn1cnc2c1c(=O)n(C)c(=O)n2C)C1(C#N)CCCCC1 -0.17%
CCOC(=O)c1sc(NC(=O)c2sc(C)nc2C)nc1C -37.1%
Cc1cc(O)cc(O)c1C(=O)Cc1cnn(-c2ccccc2)c1 5.07%
CCc1ccccc1OCC(=O)Nc1ccc(C)c(S(=O)(=O)N2CCCCCC2)c1 0.449%

Potency, active:
Cc1cccc(/C(N)=N/OC(=O)c2ccccc2Cl)c1 89.1 nM
Cc1ccc(-c2cn3cc([N+](=O)[O-])ccc3n2)cc1 501 nM
CSCCNC(=O)c1ccc2nc(Cc3ccccc3F)oc2c1 2510 nM
Brc1ccccc1C1N=C(c2ccccc2)NO1 (stereo not drawn) 3980 nM
Cc1nc(NC(=O)c2ccc3c(c2)OCCO3)ccc1Br 1000 nM
N/C(=N\OC(=O)c1ccc([N+](=O)[O-])cc1)c1ccccn1 355 nM
O=C(Nc1nc2ccccc2s1)c1ccc2c(c1)OCO2 562 nM
Cc1ccsc1C(=O)N/N=C/c1ccc([N+](=O)[O-])cc1 3980 nM
COc1cc(/C=N/NC(=O)c2ccc(N3CCCC3=O)cc2)ccc1O 2510 nM
Cc1cnc(NC(=O)c2ccccn2)s1 447 nM
Cc1nc2cc(NC(=O)Nc3cccc(F)c3)ccc2n1C 100 nM
